Compound activity as filed in PubChem.
Compounds with a hit are over-represented: about 12% of the library has one in this group of screens.
G9a block = inhibitors of human histone lysine methyltransferase G9a | Q96KQ7 | G9a H3K9 monomethylation, AlphaScreen, 2 h | Potency, µM (highest dose often 102 µM), for inactives: top-dose activity, negative = inhibition, usual class: inhibitors | 350,000 compounds, 8.8% hits; also: % is scaled to controls: 0 for no effect and ±100 for the full control effect; nearly all actives have a fitted effect of over 75% in size
Target sequence (Q96KQ7 913-1193 limits assumed): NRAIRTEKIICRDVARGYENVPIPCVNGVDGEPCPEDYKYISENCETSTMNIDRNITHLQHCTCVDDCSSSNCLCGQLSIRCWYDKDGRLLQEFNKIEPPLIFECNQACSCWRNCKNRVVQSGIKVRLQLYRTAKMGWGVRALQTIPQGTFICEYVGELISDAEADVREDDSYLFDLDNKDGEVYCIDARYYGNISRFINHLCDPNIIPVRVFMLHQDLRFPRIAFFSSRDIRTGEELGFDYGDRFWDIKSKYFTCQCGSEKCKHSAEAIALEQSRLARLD
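Signal arises when biotinylated H3K9 peptide, once monomethylated, bridges streptavidin donor and antibody-captured acceptor beads. Enzyme at 20 nM was preincubated 15 min with test compounds; peptide 500 nM and SAM 20 uM then reacted for 2 h.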
JMJD2A Tudor = blocks the human JMJD2A Tudor domain; AlphaScreen JMJD2A-Tudor / H3K4me3 peptide binding; 390,000 compounds, 4.4% hits; O75164; Potency, µM (series often up to 114 µM), without a hit: at the highest dose activity change, negative = inhibition, actives largely listed as inhibitors; AID 504339; also: % is scaled to controls: 0 for no effect and ±100 for the full control effect; nearly all actives have a fitted effect of over 50% in size
Sfp PPTase inh = blocks B. subtilis Sfp PPTase activity; Q9F4F7; Biochemical Sfp PPTase activity, qHTS; Potency, µM, for the others: largest response in the series, negative = inhibition, actives largely listed as inhibitors; 310,000 compounds, 3.5% hits; AID 1490;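 also: the enzyme is Sfp with the accession as filed and its product quenches rhodamine fluorescence; 0% = enzyme reaction without inhibitor and -100% = no enzyme wells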
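Fluorescence-quenching assay: 15 nM Sfp-PPTase preincubated 15 min at room temperature with compound, then 5 uM rhodamine-CoA and 12.5 uM BHQ-2-labelled YbbR peptide added. Fluorescence (ex 525/em 598 nm) read at start and after 30 min; difference gives rate.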
L3MBTL1 inh = blocks human L3MBTL1; Q9Y468; Potency, µM (series often up to 57.1 µM), without a hit: at the highest dose activity, negative = inhibition, actives largely listed as inhibitors; AlphaScreen L3MBTL1–H3K9me1 peptide binding; 230,000 compounds, 0.66% hits; also: % is scaled to controls: 0 for no effect and ±100 for the full control effect; nearly all actives have a fitted effect of over 60% in size
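L3MBTL1 (50 nM) pre-complexed 30 min with biotinylated H3(1-15)K9me1 peptide (75 nM), then compounds added for 30 min at room temperature; AlphaScreen streptavidin donor/nickel chelate acceptor beads (10 ug/mL final) read after 30 min dark incubation.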
BAZ2B block = inhibitors of human BAZ2B bromodomain; Potency, µM (series often up to 114 µM), without a hit: at the top dose activity change, negative = inhibition, most hits filed as inhibitors; 360,000 compounds, 4.4% hits; AlphaScreen BAZ2B-H3K14Ac peptide displacement; also: % is scaled to controls: 0 for no effect and ±100 for the full control effect; nearly all actives have a fitted effect of over 60% in size
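BAZ2B (50 nM) with biotin-H3(5-23)K14Ac peptide (50 nM) in PBS pH 7.4, 0.01% Tween-20, preformed 30 min, then compound 30 min at room temperature; top concentration 110uM. AlphaScreen streptavidin donor/nickel chelate acceptor beads (10 ug/mL final), 20 min dark, signal read.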
HP1b binding inh = inhibitors of HP1-beta chromodomain binding to methylated histone tails | P83916 | AlphaScreen HP1-beta / biotin-H3K9me3 peptide binding | Potency, µM (titrated, usually from 114 µM), without a hit: at the highest dose activity change, negative = inhibition, actives largely listed as inhibitors | 390,000 compounds, 0.56% hits | AID 540317; also: nearly all actives have a fitted effect of over 70% in size
Target sequence (P83916 whole entry, looked up): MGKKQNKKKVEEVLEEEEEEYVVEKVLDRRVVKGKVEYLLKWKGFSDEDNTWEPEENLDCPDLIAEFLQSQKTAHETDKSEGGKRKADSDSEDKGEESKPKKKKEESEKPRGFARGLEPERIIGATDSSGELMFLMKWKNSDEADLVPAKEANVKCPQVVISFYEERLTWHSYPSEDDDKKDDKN
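AlphaScreen: HP1-beta (50 nM) preformed 30 min with biotin-H3(1-18)K9me3 peptide (50 nM) in PBS pH 7.4, 0.01% Tween-20. Compound added for 30 min at RT, then streptavidin donor/nickel chelate acceptor beads (10 ug/mL) for 30 min.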
* = called active by the depositor; ? = inconclusive; / = not tested or not shown; [ ] = another dose, or the depositor's remark. Calls follow the shape of the dose curve; as a rule, active = well fitted curve in the direction sought with a large enough effect; inconclusive = small, poorly fitted or top-dose-only effect, or another doubt; inactive = no such curve, though single readings can be large; an effect the other way counts as inactive or inconclusive. Potency is read from the fitted curve at half-maximal effect.

SMILES	G9a block	JMJD2A Tudor	Sfp PPTase inh	L3MBTL1 inh	BAZ2B block	HP1b binding inh
O=C(/C=C/c1ccc(O)cc1)c1ccccc1O	?	/	-43%	/	/	/
Cc1ccc(-c2noc(C3CCN(S(=O)(=O)c4ccc5c(c4)OCCO5)CC3)n2)o1	16µM*	-13%	8%	-3%	-6%	5%
O=C(/C=C/c1ccc(O)c(O)c1)NC(=O)c1ccccc1O	5%[12.7 µM]	63µM*	-12%	/	50µM*	?
COC(=O)c1c(C)[nH]c(C=Nc2ccc(OC)cc2)c1C	-44%	-32%	7%	1%	-29%	3%
CC(C)(C)CNc1nc(C#N)nc(Nc2ccccc2)n1	/	-14%	/	/	/	/
CN(C)c1nc(C(F)(F)F)cc(=O)[nH]1	8%	-10%	13%	3%	-12%	22%
CN(C1CCS(=O)(=O)C1)S(=O)C12CC3CC(CC(C3)C1)C2 (stereo unspecified)	11µM*	-20%	-10%	-12%	-1%	49%
CCCCCCCCCCCCCCCCOCC(CO)OC (stereo unspecified)	20%[59 µM]	/	14%	/	/	/
Fc1ccc(C2c3[nH]c4ccccc4c3CCN2Cc2cccn2-c2ncccn2)cc1 (stereo unspecified)	/	-22%	3%	7%	0%	36%
Cn1cnc([N+](=O)[O-])c1SCC(=O)NN	7.1µM*	-6%	56µM*	10%	?	21%[57 µM]
COc1ccc(OC)c(/C=N/c2oc(-c3ccco3)c(-c3ccco3)c2C#N)c1	32µM*	50µM*	25µM*	25µM*	19%	?
CC(C)N1C(=O)S/C(=C\c2ccc(-c3ccc(Cl)c(C(=O)O)c3)o2)C1=O	40µM*	79µM*	-28%	?	-34%	-11%
Cc1ccc(-n2ncc3c(N(C)Cc4ccccc4)ncnc32)cc1	34%[59 µM]	54%	/	/	48%	128%
CCOc1ccc(-n2c(C)cc(C(=O)CCl)c2C)cc1	45µM*	?	-1%	/	-22%	?
O=C(N/N=C/c1ccc(O)c(O)c1)c1cccc(S(=O)(=O)N2CCCCC2)c1	50µM*	?	-23%	-3%	?	5%
COc1ccc(-c2csc(N(CCCN(C)C)C(=O)c3ccccc3C)n2)cc1	-36%[59 µM]	?	-29%	35µM*	?	?
CCCCCn1c(=O)c2ccccc2n2c(CCl)nnc12	4%	-3%	13%	/	-14%	36%
COc1cccc(-c2csc(N3CCN(C(=O)Nc4ccc(F)cc4)CC3)n2)c1	?	-21%	12%	-8%	-29%	-22%
CCOC(=O)CSc1ccc(C(=O)N2CCN(C)CC2)cc1[N+](=O)[O-]	45µM*	-7%	-8%	/	11%	31%
CC1=C(/C=C/C(C)=C/C=C/C(C)=C/C(=O)Oc2c(C)c(C)c3c(c2C)CC[C@@](C)(CCC[C@H](C)CCC[C@H](C)CCCC(C)C)O3)C(C)(C)CCC1	-9%[12.7 µM]	/	20%	/	/	/
Cc1ccc(Cn2c(=O)n(-c3cc(C)cc(C)c3)c(=O)c3oc4ccccc4c32)cc1	-6%[59 µM]	-26%	/	/	-22%	41%
Nc1csnc1C(=O)O	32µM*	20µM*	-3%	5%	?	14%
COc1ccc(C(=O)NCc2nnc(SCC(=O)Nc3ccc(C)cc3)n2-c2ccccc2)cc1	26%[59 µM]	-21%	/	/	17%	62%
CCc1ccc(CNC(=O)c2ccc(NC(=O)N3CCCCc4ccccc43)cc2)cc1	7%[59 µM]	-24%	/	/	-3%	-13%
COc1cccc(-c2cc3c(-n4cccc4)ncnc3o2)c1	14%[59 µM]	8%	22µM*	-1%	-7%	54%
SMILES	G9a block	JMJD2A Tudor	Sfp PPTase inh	L3MBTL1 inh	BAZ2B block	HP1b binding inh
COC(=O)C1=C(C)N(c2cc(C)cc(C)c2)/C(=C/c2ccco2)C1=O	?	79µM*	?	13µM*	50µM*	-23%
CCOC(=O)c1sc(NC(=O)c2c(-c3ccccc3)c(-c3ccccc3)nn(C)c2=O)nc1C	?	?	/	/	-36%	-7%
CN(C)CC(C)(C)CNS(=O)(=O)c1cccc(Cl)c1Cl	8.9µM*	50µM*	4%	/	11%	26%
Cc1ccccc1Cn1cc(CCC(=O)NCc2cccc(Br)c2)c2ccccc21	-28%[59 µM]	-11%	/	/	?	24%
COc1cccc(CNC2CCCCCCC2)c1OC	/	35µM*	-4%	-1%	?	-29%
O=C(NCCn1cc(SCc2ccc(F)cc2)c2ccccc21)c1cccs1	-4%[59 µM]	-13%	/	/	-37%	34%
NC(N)=N/N=C/c1ccc(OCc2ccccc2)cc1	?	-21%	-15%	2%	-1%	-7%
CCOc1ccc(Nc2nc(N)nc(CN(C)C3CCCCC3)n2)cc1	11%	20µM*	-12%	?	28µM*	32%
CN1CCN(/N=C/c2c3ccccc3c(Cl)c3ccccc23)CC1	35µM*	40µM*	-20%	?	20µM*	?
Oc1ccccc1N=N/C(=N/Nc1ccccc1O)c1ccccc1	7%[2.33 µM]	-35%	/	-9%	?	-2%
Cn1cccc1C(=O)N1CCC2(CCCN(c3cccc(-c4ccccc4)c3)C2)CC1	-6%[12.7 µM]	/	-15%	/	/	/
CCOCCc1nn2c(=O)cc(COC(=O)Cc3ccccc3)nc2s1	27%[59 µM]	-11%	/	/	-8%	28%
Cc1[nH]c2ccc(-c3nnc(SCC(=O)NCc4ccco4)n3Cc3ccccc3)cc2c1C	40µM*	56µM*	5%	/	56µM*	-37%
COc1ccc(-n2c(Cc3cccn3C)nnc2SCC(=O)Nc2ccc(Cl)cc2)cc1	?	?	16%	-17%	?	-24%
Cc1cnc(CNc2ncnc3ccc(-c4ccccc4CN(C)C)cc23)cn1	/	/	-8%	/	/	/
Nc1nc2c(ncn2-c2ccccc2)c(=O)[nH]1	/	0%	/	/	/	29%
Cc1ccc(-n2[nH]c(C)c(/C=N/c3cccc(C)n3)c2=O)cc1	50µM*	-19%[11.4 µM]	10%	-2%	-24%	30%
COc1ccc(C2=Nn3c(nnc3-c3ccccc3C)SC2)cc1	/	-17%	45µM*	/	/	/
COc1cc(OC)cc(C(=O)OCC(=O)Nc2nnc(-c3ccccc3)o2)c1	/	50µM*	/	/	/	73%
